CHX counter: counter-screen for Shiga toxin inhibitors: cycloheximide protein synthesis inhibition; cell reporter, cycloheximide protein synthesis inhibition counterscreen; max response, %; hit rate 12% among 300,000; in the data active means max response mostly above about 13%, no sharp cut-off; inactive means mostly below about 14%; further: read at 38.3 µM for the half of the compounds with a filed dose; 0% is about no effect
Shiga inhibitor: inhibitors of Shiga toxin in Vero cells. inhibition, % at 38.7 µM. AID 2315. hit rate 9.2% among 290,000. Vero cells, Shiga toxin protein synthesis inhibition reporter; in the data active means inhibition mostly above about 28%, no sharp cut-off; inactive means mostly below about 43%; further: 0% is about no effect
LmPK inhibitor: blocks Leishmania mexicana pyruvate kinase activity; Potency, µM (series often up to 57.5 µM), for the others: at the highest dose activity change, negative = inhibition, usual class: inhibitors; hit rate 0.37% among 290,000; Q27686; purified LmPK, Kinase-Glo ATP luminescence, 1 h; further: potency means the concentration at half of the fitted maximal effect; on the % scale 0 is the no-effect control and ±100 the full control effect
Target sequence (Q27686 whole entry, looked up): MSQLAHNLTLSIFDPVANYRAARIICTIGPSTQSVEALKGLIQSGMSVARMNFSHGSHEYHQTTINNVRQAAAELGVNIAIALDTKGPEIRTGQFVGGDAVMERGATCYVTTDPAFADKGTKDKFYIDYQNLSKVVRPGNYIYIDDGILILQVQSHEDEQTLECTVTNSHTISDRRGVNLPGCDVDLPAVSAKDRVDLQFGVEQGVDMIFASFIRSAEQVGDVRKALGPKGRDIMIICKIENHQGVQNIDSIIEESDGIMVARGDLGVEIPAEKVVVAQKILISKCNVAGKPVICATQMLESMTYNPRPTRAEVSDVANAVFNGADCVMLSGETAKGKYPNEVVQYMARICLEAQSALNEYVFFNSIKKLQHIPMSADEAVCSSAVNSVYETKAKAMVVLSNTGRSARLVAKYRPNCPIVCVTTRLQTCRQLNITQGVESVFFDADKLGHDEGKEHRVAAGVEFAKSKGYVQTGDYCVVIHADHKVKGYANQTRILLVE
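ATP generated from ADP (0.1 mM) and PEP (0.5 mM) by 0.1 nM LmPK over 1 h at room temperature (pH 7.2 imidazole buffer) was detected by coupled luciferase luminescence. Values were normalized to uninhibited and no-enzyme wells.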
Pf growth 96h: P. falciparum growth inhibition at 96 hours; P. falciparum luciferase reporter growth, 96 h; Potency, µM (titrated, usually from 28.7 µM), inactives show top-dose activity change, negative = inhibition, actives largely listed as inhibitors; hit rate 6.9% among 320,000; AID 504834; further: potency means the concentration at half of the fitted maximal effect; on the % scale 0 is the no-effect control and ±100 the full control effect
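P. falciparum expressing integrated firefly luciferase grown in erythrocytes (2% hematocrit, 0.05% parasitemia final) with compounds for 96 hours at 37 C, 5% CO2. Growth inhibition read as loss of luminescence after adding luciferase detection reagent.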
Pf growth 48h: P. falciparum growth inhibition at 48 hours (one generation); P. falciparum luciferase growth in erythrocytes, 48 h; Potency, µM (series often up to 28.7 µM), for the others: top-dose activity change, negative = inhibition, hits mostly inhibitors; hit rate 5.9% among 310,000; AID 504832; further: potency means the concentration at half of the fitted maximal effect; on the % scale 0 is the no-effect control and ±100 the full control effect
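Luciferase-expressing parasites in RBCs, 2% Hct / 0.1% parasitemia final; RPMI 1640 + 0.5% Albumax; 37 C, 5% CO2, one generation; luminescence read-out, lower signal = inhibition.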
* = called active by the depositor; ? = inconclusive; . = no result shown; [ ] = another dose, or the depositor's remark. Sampled rows, rich in hits. Any-hit rate of the full collection: about 22%. Unless noted, the call rests on the fitted dose curve; in most records, active means well fitted inhibition curve with a large enough effect; inconclusive means small, poorly fitted or top-dose-only effect, or another doubt; inactive means no such curve, though single readings can be large or run the other way.

SMILES | CHX counter | Shiga inhibitor | LmPK inhibitor | Pf growth 96h | Pf growth 48h
Cc1nc2c(-c3ccccc3)c(C)[nH]n2c(=O)c1Cc1ccccc1 | -2.9 | 2.8 | -1.0% | 5.6% | 10.4µM*
COc1ccc(C2N(c3ccccc3)C(=O)C2(F)F)cc1OC (configuration not stated) | -1.9 | -3.3 | -5.3% | 12.5% | .
CC(C)Cc1nnc(NC(=O)c2cc3c(s2)CCC3)s1 | 17.3* | 54.6* | -1.2% | 95.9% | -151.8%
O=C(/C=C/c1ccc(O)cc1)c1ccc(NC2=C(N3CCCCC3)C(=O)c3ccccc3C2=O)cc1 | 59.3* | 159.6* | -18.9% | 0.165µM* | 0.522µM*
O=C(NNC(=O)c1cccnc1)c1ccncc1 | -1.0 | -11.1 | -3.7% | 48.2% | 7.6%
Cc1ccc(NC(=O)c2cnc(SCC(=O)c3ccccc3)n(C)c2=O)cc1 | . | . | . | 46.5% | 4.1%
O=C(N/N=C/C=C/c1ccccc1)c1cccs1 | 41.5* | 75.0* | -8.3% | 6.3% | 55.8%
O=C(Nc1ccc([N+](=O)[O-])cn1)C1CC2CCC1C2 (configuration not stated) | 13.0 | 17.1* | -2.6% | 59.2% | 53.7%
COc1ccccc1N(Cc1ccccc1)S(=O)(=O)c1cccc(C(=O)Nc2ccc(C(C)=O)cc2)c1 | 45.9* | 44.3* | -1.4% | 3.7µM* | ?
CC(C)C[C@@H](CC#N)N1CCN(CCc2ccccc2)CCC1=O | 0.4 | 8.1 | -4.4% | -27.2% | 2.6%
C=CCCN(C(CC(C)C)C(=O)OC)S(=O)(=O)c1ccccc1Br (configuration not stated) | 5.9 | -3.1 | 2.1% | 11.7µM* | ?
Cc1cc(NC(=O)CSc2nnc(-c3ccco3)o2)no1 | -0.5 | -8.2 | 5.5% | -0.9% | -15.7%
CCOC(=O)c1c(NC(=O)CC(C)C)sc(C(C)=O)c1C | -0.7 | 9.9 | -9.3% | ? | ?
CCS(=O)(=O)Nc1cccc(C(=C2CCCCC2)c2cnc[nH]2)c1 | . | . | . | ? | 11.7µM*
CC1Cc2ccccc2N1C(=O)CSc1nnnn1Cc1ccccc1 (configuration not stated) | 12.4 | -8.8 | -4.8% | 7.8% | -5.5%
O=C(c1nnsc1S(=O)c1ccc(Cl)cc1)N1CCOCC1 (configuration not stated) | 59.8* | 63.9 | 1.8% | -6.3% | 16.5µM*
COc1cccc(CNC(=O)CCCCCNC(=O)N2CCn3c2nc2ccccc23)c1 | 12.4 | -4.3 | 5.3% | ? | -10.3%
Cc1cc(C=O)c(O)cc1O | -1.8 | -7.1 | -0.8% | 24.3% | 63.1%
Cn1nccc1C(=O)Oc1ccc(/C=N/NC(=O)c2ccccc2O)cc1 | 25.4 | 75.0* | -1.4%[11.5 µM] | 65.5% | ?
O=C(CSc1nnc2ccccn12)NCc1ccc2c(c1)OCO2 | 7.7 | 10.1 | 1.3% | 282.1% | 15.4%
C/C(=N\NC(=S)Nc1cc(S(=O)(=O)N2CCOCC2)ccc1Cl)c1ccc(N2CCOCC2)cc1 | 12.6 | 26.4 | 1.6% | 1.85µM* | 1.65µM*
COC(=O)C1CN(S(=O)(=O)c2cc(OC)ccc2OC)CCS1 (configuration not stated) | -3.0 | -3.1 | -7.4% | -0.2% | 0.1%
Nc1nc(N)c(-c2ccccc2)s1 | . | . | . | ? | -11.6%
Cc1cccc(NC(=O)COC(=O)c2ccc3c(c2)OCO3)c1C | -4.9 | 5.2 | 6.2% | -11.4% | 0.0%
CCC1CCC(C(=O)NC(C(=O)NCCN2CCOCC2)C(C)C)CC1 (configuration not stated) | 0.9 | 2.7 | 3.5% | ? | 2.6%
SMILES | CHX counter | Shiga inhibitor | LmPK inhibitor | Pf growth 96h | Pf growth 48h
NC(=S)Nc1cccc(-c2n[nH]c(=S)o2)c1 | -2.7 | -2.3 | -10.0% | 2.8% | 0.9%
Cc1ccc(-c2oc3ncnc(N)c3c2-c2ccc(C)cc2)cc1 | 1.6 | -10.2 | 1.6% | 9.7% | 7.38µM*
CCCCCCCC/C=C\CCCCCCCC(=O)NCCO | . | . | . | 2.62µM* | 2.94µM*
CC(=O)NC(=S)Nc1sc2c(c1C(N)=O)CCC(C)C2 (configuration not stated) | 53.7* | 52.9* | 2.4% | 99.7% | 93.7%
O=c1cc(N2CCCCC2)c(-c2ccccc2)nn1Cc1c(Cl)cccc1Cl | -2.3 | -8.5 | 1.2% | 10.4µM* | ?
CSc1ccccc1OCc1cc(C(=O)NC(C)CCn2cccn2)no1 (configuration not stated) | 17.7 | 16.3 | 3.4% | -14.2% | 4.3%
CC1(C)Cc2ccccc2C(c2cc3ccccc3oc2=O)=N1 | -1.6 | 0.8 | 0.1% | ? | 8.28µM*
Fc1cccc(Cl)c1-c1nnc2ccc3ccccc3n12 | 36.8* | 34.7* | 4.7% | -53.2%[5.75 µM] | 1.9%
CCOC(=O)Cc1csc(SCc2nc3sc4c(c3c(=O)[nH]2)CCC4)n1 | -1.5 | -6.4 | -8.4% | . | 10.2%
COc1ccccc1NS(=O)(=O)c1cc(NC(=O)c2ccncc2)ccc1N1CCCC1 | -3.0 | 2.3 | 0.2% | ? | ?
Cc1cc(C)n(CC(O)COc2ccc3ccccc3c2)n1 (configuration not stated) | 26.0* | 46.4* | 0.3% | 23.6% | 70.0%
FC(F)(F)c1cccc(Cn2c3[n+](c4ccc(C(F)(F)F)cc42)CCCCC3)c1 | -2.8 | 27.3 | 0.9% | ? | 4.15µM*
Cc1ccc(-c2c(NCCc3ccccc3)c(=O)c2=O)cc1 | 9.2 | 22.3 | 1.3% | -3.8% | ?
CC(=O)N1CCC(C(=O)N2CCN(S(=O)(=O)c3ccc(F)cc3)CC2)CC1 | 2.4 | -2.6 | -10.0% | 53.5% | 19.1%
O=C(CSc1nnnn1-c1ccccc1)N1CCCc2ccccc21 | 5.2 | 4.1 | 1.0% | ? | .
Oc1ccc(Nc2nc(NCC3CCCO3)c3ccccc3n2)cc1 (configuration not stated) | 2.4 | 14.2 | 5.9% | 17.3% | 1.65µM*
CCOc1cc(/C=N/NS(=O)(=O)c2ccccc2)ccc1OS(=O)(=O)c1ccc(C)cc1 | -2.4 | -5.2 | 8.1% | ? | .
CC1Cc2ccccc2N1S(=O)(=O)c1cccc(C(=O)Nc2cccnc2)c1 (configuration not stated) | -1.8 | -5.4 | 6.3% | ? | 8.28µM*
COc1ccc(C(CNC(=O)c2ccc(Br)o2)N2CCN(C)CC2)cc1 (configuration not stated) | . | . | . | 4.6% | 2.2%
O=c1[nH]c(/C=C\c2cccc(Cl)c2)nc(O)c1[N+](=O)[O-] | -1.0 | -11.4 | -4.1% | ? | ?
CCCN(CCC)CC(O)Cn1cc(/C=C/C(=O)c2ccccc2)c2ccccc21 (configuration not stated) | -2.2 | 41.9 | -6.0%[11.5 µM] | -14.6% | ?
CS(=O)c1ccccc1COC(=O)Nc1ccc(Cl)cc1 (configuration not stated) | 15.8* | 35.8 | 6.0% | ? | -4.8%
O=C(Nc1nccs1)c1cc2c(s1)CCCCC2 | 3.9 | 15.2 | 14.1µM* | -48.2% | .
c1coc(-c2nc(-c3ccncc3)no2)c1 | 48.8* | 71.2* | 22.4µM* | ? | 137.0%
COc1ccc(N2C(=O)CC(=O)NC2=O)cc1 | -2.3 | -9.3 | -6.9% | -5.0% | 27.7%

Source: PubChem BioAssay
